Measured values from PubChem BioAssay AID588432 (Broad Institute, 2011).
Active and inactive are the calls of the source.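 Rule for the calls: active = luciferase inhibitors whose fitted dose curve gives a half-maximal potency within ten times the top tested dose; inconclusive = flat curve with 30 to 70% inhibition, or a poor fit; inactive = the rest.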

test: ADP-Glo luciferase interference without Dyrk1A, dose response, artefact control for Dyrk1A inhibitor project, biochemical, luminescence, cherry-pick, set 04 (AID 588432); details: ADP-Glo luminescence without kinase, luciferase artifact; series mostly up to 12 µM

outcome, inactive:
Cc1ccsc1CN(C)c1ncnc2ccc(-c3ccoc3)cc12
c1coc(CCNc2ncnc3ccc(-c4ccc5c(c4)OCO5)cc23)c1
Cc1occc1CNc1ncnc2ccc(-c3ccc4c(c3)OCO4)cc12
CCN1/C(=C/C(C)=O)Sc2ccc(OC)cc21
Brc1cc(Br)cc(CNc2nccc(-c3ccc4c(c3)OCO4)n2)c1
Cc1nc(CN(C)c2ncnc3ccc(-c4ccc5c(c4)OCO5)cc23)cs1
c1cncc(CNc2nccc(-c3ccc4[nH]ncc4c3)n2)c1
Clc1cc(Cl)cc(CNc2cc(-c3ccc4c(c3)OCO4)ncn2)c1
Cc1c(-c2ccnc(NCc3cccnc3)n2)sc(=O)n1C
Clc1cc(Cl)cc(CNc2ncncc2-c2ccc3c(c2)OCO3)c1
c1nc(NCC2CCCOC2)c2cc(-c3ccc4c(c3)OCO4)ccc2n1 (centres undefined)
c1cncc(CNc2cc(-c3ccc4c(c3)OCO4)ncn2)c1
COc1cc(-c2ccc3ncnc(NCCc4cnc[nH]4)c3c2)cc(OC)c1OC
Cc1ccc(CNc2ncnc3ccc(-c4ccc5c(c4)OCO5)cc23)o1
c1cncc(CNc2ncncc2-c2ccc3c(c2)OCO3)c1
c1cncc(CNc2nccc(-c3ccc4c(c3)OCO4)n2)c1
c1csc(CCNc2ncnc3ccc(-c4ccc5c(c4)OCO5)cc23)c1
Clc1cccc(-c2ccc3ncnc(NCc4ccc5c(c4)OCO5)c3c2)c1
c1csc(CNc2ncnc3ccc(-c4ccc5c(c4)OCO5)cc23)c1
Cc1cccc(CNc2ncnc3ccc(-c4cccc(Cl)c4)cc23)c1
c1cncc(CNc2ccnc(-c3ccc4[nH]ncc4c3)n2)c1
Cc1nc(CNc2ncnc3ccc(-c4ccoc4)cc23)cs1
CCCNc1ncnc2ccc(-c3ccc4c(c3)OCO4)cc12
Clc1ccc(CNc2ncncc2-c2ccc3c(c2)OCO3)cc1
Cc1csc(CNc2ncnc3ccc(-c4ccc5c(ccn5C)c4)cc23)c1
CN(Cc1ccco1)c1ncnc2ccc(-c3ccc4c(c3)OCO4)cc12
Clc1ccc(CNc2cc(-c3ccc4c(c3)OCO4)ncn2)cc1
Clc1ccc(CNc2ncncc2-c2ccc3c(c2)OCO3)cc1Cl
Cc1c(-c2ccnc(NCc3ccc(Cl)cc3)n2)sc(=O)n1C
CN(Cc1nccs1)c1ncnc2ccc(-c3ccc4c(c3)OCO4)cc12
Clc1ccc(CNc2cc(-c3ccc4c(c3)OCO4)ncn2)cc1Cl
Clc1ccc(CNc2ccnc(-c3ccc4[nH]ncc4c3)n2)cc1Cl
Clc1ccc(CNc2nccc(-c3ccc4cn[nH]c4c3)n2)cc1Cl
CS(=O)(=O)CCNCc1ccc(-c2ccc3ncnc(Nc4ccc(OCc5cccc(F)c5)c(Cl)c4)c3c2)o1
